# Screens (PubChem BioAssay)
# NPC1 promoter act: activates the NPC1 promoter; Huh7 NPC1 promoter luciferase reporter, 24 h; Potency, µM (highest dose often 9.22 µM), for the others: top-dose activation, hits mostly activators; 2.4% of 320,000 active; further: % of control where 0% means no effect; nearly all actives have a fitted effect of over 60% in size
#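 Quantitative HTS used a cell-based reporter: Huh7 cells stably bearing the NPC1 promoter upstream of luciferase were treated with compounds for 24 h, and promoter activation was read as luminescence.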
# ELG1 genotoxic: genotoxicity induction in ELG1-luciferase HEK293T cells. HEK293T ELG1-luciferase reporter, luminescence, 16 h. Potency, µM (series often up to 46 µM), inactives show top-dose activity change, positive = activation, actives largely listed as activators. 1.3% of 330,000 active. AID 504466; further: % of control where 0% means no effect; nearly all actives have a fitted effect of over 60% in size
#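 ELG1-luciferase HEK293T cells, 2,000/well; compound pinned in; 16 hr, 37 °C, 5% CO2; ONE-Glo, 30 min RT; luminescence on CCD imager.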
# KinaseGlo FLuc: blocks Kinase-Glo luciferase, a counter-screen artifact; 0.28% of 200,000 active; Kinase-Glo luciferase, ATP luminescence, 8 min; Potency, µM (titrated, usually from 38.3 µM), for the others: at the top dose activity change, negative = inhibition, hits mostly inhibitors; AID 1379; Q27757; further: on the % scale 0 is the no-effect control and ±100 the full control effect; nearly all actives have a fitted effect of over 60% in size
#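 Inhibition of Kinase-Glo luciferase light generation was assessed at 10 uM ATP in pH 7.2 imidazole buffer, with luminescence measured after eight minutes at ambient temperature.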
# FLuc modulator: firefly luciferase modulation, counter-screen for miR-21 project | 6.9% of 360,000 active | P08659 | purified FLuc, Km substrates, luminescence inhibition | Potency, µM (series often up to 57.5 µM), inactives show at the top dose activity change, negative = inhibition, hits mostly inhibitors;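 further: plate controls were vehicle for no effect and reference inhibitor for full effect; nearly all actives have a fitted effect of over 55% in size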
# Target sequence (P08659 whole entry, looked up): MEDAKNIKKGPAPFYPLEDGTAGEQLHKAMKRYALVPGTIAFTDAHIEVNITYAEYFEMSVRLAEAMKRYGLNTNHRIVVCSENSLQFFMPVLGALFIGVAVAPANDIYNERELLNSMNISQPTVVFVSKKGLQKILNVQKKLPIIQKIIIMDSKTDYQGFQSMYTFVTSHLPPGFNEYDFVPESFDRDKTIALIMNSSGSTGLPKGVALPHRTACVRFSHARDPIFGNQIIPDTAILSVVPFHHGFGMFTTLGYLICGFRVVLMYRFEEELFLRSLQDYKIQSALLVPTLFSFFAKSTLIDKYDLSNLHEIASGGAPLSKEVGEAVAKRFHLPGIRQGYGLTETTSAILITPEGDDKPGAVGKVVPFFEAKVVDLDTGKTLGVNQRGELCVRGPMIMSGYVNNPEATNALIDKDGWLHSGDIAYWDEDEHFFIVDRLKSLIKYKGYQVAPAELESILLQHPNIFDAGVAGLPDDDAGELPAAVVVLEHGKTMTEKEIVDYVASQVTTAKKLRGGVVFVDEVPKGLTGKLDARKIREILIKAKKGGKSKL
#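 Purified P. pyralis luciferase, 10 nM final, with Km-level 10 uM D-luciferin and 10 uM ATP in 50 mM Tris acetate pH 7.5, 10 mM Mg acetate, 0.01% Tween-20, 0.05% BSA; 6-point qHTS titration about 60 µM downward; luminescence read.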
# Rab9 prom act: Rab9 promoter activation | Huh7 Rab9 promoter-luciferase reporter, luminescence, 24 h | Potency, µM (series often up to 9.22 µM), inactives show at the highest dose activation, negative = inhibition, usual class: activators | 2.8% of 320,000 active | AID 485297; further: % of control where 0% means no effect; nearly all actives have a fitted effect of over 60% in size
#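 Huh7 reporter line, Rab9 promoter upstream of luciferase. Compound exposure 24 h at 37 °C in reduced-serum medium with 10% FBS. Read-out: luminescence.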
# SMN2 splice up: enhancers of SMN2 splice variant expression | AID 1458 | Potency, µM (titrated, usually from 46.1 µM), without a hit: at the highest dose activity change, positive = activation, most hits filed as activators | HEK293 SMN2-luciferase splicing reporter, luminescence, 30-36 h | 2.8% of 210,000 active; further: % of control where 0% means no effect; nearly all actives have a fitted effect of over 55% in size
#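 qHTS luciferase splicing reporter: luminescence rises when SMN2 exon 7 is included in transfected HEK293 cells. Compound exposure lasted 30-36 h at 37C, with 4.5 mM final sodium butyrate as control, followed by a ONE-Glo read.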
# Numbers without * were called inactive; ? = inconclusive; . = no result shown; [ ] = another dose, or the depositor's remark. In the library only some 7.3% were active in any assay of this set; here they are far more common. The call rests on the fitted dose curve; in most records, active means well fitted curve in the direction sought with a large enough effect; inconclusive means small, poorly fitted or top-dose-only effect, or another doubt; inactive means no such curve, though single readings can be large; an effect the other way counts as inactive or inconclusive. Potency means the concentration at half of the fitted maximal effect.
SMILES,NPC1 promoter act,ELG1 genotoxic,KinaseGlo FLuc,FLuc modulator,Rab9 prom act,SMN2 splice up
CCCCOC(=O)c1ccc(N)cc1,21%,?,-3%,?,15%,28%
CCCn1c(NCc2ccco2)nc2ccccc21,0%,2%,0%,0%,-7%,?
CC(C)Sc1nc2sc(-c3ccccc3)cc2c(=O)n1N,10%,2%,-7%,-8%,7%,2%
Fc1ccccc1Nc1nc2ccccc2o1,0.71µM*,2.1µM*,.,1.5µM*,0.4µM*,.
C=CCN=C1NN=C(c2cc(C)n(CCOC)c2C)CS1,-16%,-8%,-28%,0.38µM*,-21%,-73%
COc1ccc(/C=C2\NC(=O)C(C=NCc3ccccc3)=C2O)cc1,3%,5%,-7%,?,6%,8%
CSc1ccccc1NC(=O)c1cc2ncc(Br)cn2n1,4%,?,-1%,8.5µM*,?,3.2µM*
O=C(N/N=C/c1cccnc1)c1cc(O)c(O)c(O)c1,0%,1%,.,-19%,5%,.
CC(C)(C#N)C(C)(C)c1nn[nH]n1,-1%,2%,.,1%,10%,.
Cc1ccsc1/C=N\NC(=O)c1n[nH]c2c1CCC2,1µM*,?,7.1µM*,2.1µM*,0.63µM*,1.6µM*
O=C(c1ccc(CSc2nc3ccncc3[nH]2)cc1)N1CCCCCC1,?,?,.,15µM*,?,.
CCc1nc2c(sc3nc4c(cc32)COC(C)(C)C4)c(=O)n1Cc1ccccc1,-6%,-5%,-1%,-10%,-13%,-34%
COc1cccc(C2c3c(-c4ccccc4)n[nH]c3C(=O)N2c2ccc(C(=O)O)cc2)c1 (stereo not drawn),-3%,1%,-1%,-13%,-4%,-12%
COc1ccccc1C(=O)Nc1ccc(C(=O)c2ccccc2)cc1,-5%,4%,-1%,13µM*,?,-5%
O=C(OCc1nc2ccccc2[nH]1)C12CC3CC(CC(C3)C1)C2,-5%,-3%,-1%,?,-5%,-11%
CC1=NNC(=O)/C1=C\c1cn(-c2ccccc2)nc1-c1ccc(Cl)cc1,-48%,-20%,-1%,0%,-51%,-90%
O=C(CSc1nccn1-c1ccccc1)Nc1nc2ccccc2s1,.,.,.,24µM*,.,.
COc1ccc(CC2(CO)CCN(Cc3cnn(-c4ccccc4OC)c3)CC2)cc1,-1%,0%,.,1%,-4%,.
NC(=NCc1ccco1)NC(=O)c1ccc(Cl)cc1,?,?,.,17µM*,?,.
c1ccc(-c2nc(N3CCN(c4ccccc4)CC3)nc(-n3ccnc3)n2)cc1,-8%,-10%,.,2%,0%,.
O=C(NC1CCCC1)c1ccccc1-c1nc2ccccc2[nH]1,-1%,-1%,-6%,0%,1%,11µM*
O=C(COC(=O)c1cccc(O)c1)c1ccccc1,0%,?,.,?,20%,.
Cc1cccc(C(=O)Nc2ccc3c(c2)ncn3C)c1,1.6µM*,?,.,9.5µM*,1.3µM*,.
O=C(O)C[C@@H](C(=O)O)c1ccccc1[N+](=O)[O-],.,.,2%[7.66 µM],.,.,0%[9.22 µM]
Oc1c(C=Nc2cccnc2)sc2ccccc12,5%,?,?,1.9µM*,5%,24%
CCc1ccc(/C=C2\SC(=S)N(CCCC(=O)Nc3ccccc3C(=O)O)C2=O)cc1,-2%,-1%,.,?,-15%,.
CN(C)CCCN(Cc1ccccc1)C(=S)Nc1ccc(OC(F)F)cc1,-3%,-2%,.,4%,1%,.
CC(C)CN(C(=O)COC(=O)CNC(=O)c1sc2ccccc2c1Cl)C1CCS(=O)(=O)C1 (stereo not drawn),-2%,2%,.,12µM*,-6%,.
COc1ccc2c(c1)CCc1c(C(=O)N3CCCCCC3)noc1-2,1.6µM*,?,-1%,7.6µM*,2.8µM*,?
Oc1ccc(/C=N/N2CCCCC2)c(O)c1,?,?,.,19µM*,-5%[1.84 µM],.
